ERa SRC1 pot – enhances coactivator binding to human estrogen receptor alpha | P03372 | TR-FRET ERalpha-LBD/SRC-Cy5 coactivator binding, 2 h; 100 = basal binding, no effect | coactivator binding (% of control), % at 25.6 µM | 1.3% of 86,000 active; in the data active means activity above about 200%;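 further: binding measured in presence of low estradiol as agonist stimulus; 0% = peptide alone without receptor and 100% = receptor with peptide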
Target sequence (P03372 whole entry, looked up, the tested form may be a part): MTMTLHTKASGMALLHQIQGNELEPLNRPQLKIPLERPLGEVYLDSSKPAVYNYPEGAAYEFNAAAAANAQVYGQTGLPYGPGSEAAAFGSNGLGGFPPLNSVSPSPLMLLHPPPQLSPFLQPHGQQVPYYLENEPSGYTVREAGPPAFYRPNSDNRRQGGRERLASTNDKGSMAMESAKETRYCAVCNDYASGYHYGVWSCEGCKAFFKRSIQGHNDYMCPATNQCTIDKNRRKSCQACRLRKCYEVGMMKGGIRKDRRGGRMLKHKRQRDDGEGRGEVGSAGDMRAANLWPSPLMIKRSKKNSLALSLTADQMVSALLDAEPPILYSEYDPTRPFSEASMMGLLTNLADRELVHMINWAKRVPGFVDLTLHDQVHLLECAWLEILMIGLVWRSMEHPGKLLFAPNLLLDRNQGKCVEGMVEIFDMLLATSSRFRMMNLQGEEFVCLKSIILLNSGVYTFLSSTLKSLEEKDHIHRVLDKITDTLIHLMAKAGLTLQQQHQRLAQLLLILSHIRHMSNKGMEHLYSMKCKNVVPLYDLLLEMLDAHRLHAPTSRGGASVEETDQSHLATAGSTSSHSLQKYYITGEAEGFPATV
Smad3 inh – Smad3 (human) transcription factor binding inhibition; P84022; 0.29% of 88,000 active; inhibition, % at 25 µM; TR-FRET Smad3/Dy647-FoxH1 peptide binding, europium anti-His;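 active means compounds that reduce the energy-transfer binding signal between the protein and its labelled peptide by more than half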;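 further: 0% = Smad3 plus labelled peptide maximal FRET and 100% = peptide-only background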
ERa coact inh – ER-alpha (human) coactivator binding inhibition. inhibition, % at 25.6 µM. 1.7% of 86,000 active. TR-FRET ER-alpha LBD / SRC-1 peptide, estradiol-bound; in the data active means inhibition above about 50%;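 further: 0% = receptor plus peptide control and 100% = peptide only without receptor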
ERb coact inh – blocks coactivator binding to human estrogen receptor beta | AID 633 | Q92731 | TR-FRET ER-beta LBD / SRC1-Cy5 peptide binding; receptor agonist-loaded with 1 µM estradiol | 1.3% of 86,000 active | inhibition, % at 25.6 µM;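 active means compounds whose percent inhibition of the receptor-coactivator binding signal exceeds about 50% in the single-dose screen, limit read from the data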;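 further: 0% = receptor plus peptide wells without compound and 100% = peptide-only wells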
Numbers without * were called inactive; / = not tested or not shown; [ ] = another dose, or the depositor's remark. Rows were chosen to be rich in hits. Some 3.7% of all compounds tested hit in one or more screens of this group.

SMILES | ERa SRC1 pot | Smad3 inh | ERa coact inh | ERb coact inh
O=C(Nc1nnc(-c2ccco2)s1)C1CC1 | 94 | 4 | 0 | 18
CCCCN(CCCC)S(=O)(=O)c1ccc(NC(=O)Cc2cccs2)cc1 | 62 | 3 | 67*[fluorescence artefact?] | 67*
CCC(Sc1nc2cc3c(cc2c(=O)n1Cc1ccco1)OCO3)C(=O)Nc1cccc(OC)c1 (stereo unspecified) | 110 | -2 | 8 | 12
CC1CCN(S(=O)(=O)c2ccc(NC(=O)Cc3ccccc3)cc2)CC1 | 118 | 14 | 6 | -2
O=C(c1cc2nc(-c3ccccc3)cc(C(F)(F)F)n2n1)N1CCOCC1 | 106 | 4 | -9 | -1
CCCC(=O)Nc1ccc(Br)cn1 | 99 | 7 | 9 | -6
COc1cc(/C=C(/C(=O)c2cccs2)c2nc3ccccc3[nH]2)cc(OC)c1O | 79 | 18 | 2 | -1
CC(C)c1ccc(-c2c(C#N)c(N)nc(SCC(=O)N3CCCCCC3)c2C#N)cc1 | 260*[fluorescence artefact?] | 42 | 43 | 50
C[C@@]12CC[C@@H]3[C@H](CCC4=CC(=O)CC[C@]43C)[C@H]1CC[C@H]2C(=O)Cn1cnc2c(=S)nc[nH]c21 | / | 12 | / | /
CCc1nc(Nc2ccc(N3CCN(C(C)=O)CC3)cc2)c2oc3ccccc3c2n1 | 54 | -5 | 33 | 61*[fluorescence artefact?]
O=C(c1noc2c1CCCC2)N1CCN(C(c2ccccc2)c2ccccc2)CC1 | 240* | -2 | -11 | -10
Cc1nnc(Sc2c(N)n(C)c(=O)n(C)c2=O)s1 | 104 | -3 | 0 | -3
Cc1ccccc1NC(=O)CSc1nc2c(c(-c3ccco3)c1C#N)CCCC2 | 290*[fluorescence artefact?] | 8 | 24 | 16
CCOC(=O)c1sc(C)c2c1NC(c1ccc(N(C)C)cc1)NC2=O (stereo unspecified) | 216*[fluorescence artefact?] | -3 | 11 | 12
O=C(c1cc2ccccc2oc1=O)N(Cc1ccco1)Cc1cccs1 | 537* | -6 | -9 | -6
O=C(O)c1nc(-c2ccccc2)[nH]c1C(=O)O | / | -2 | / | /
Cc1cc(Cl)cc(C)c1OCCCCN1CCOCC1 | 115 | 9 | 67* | 1
CCCn1nc(C(=O)OCC(=O)c2ccc3c(c2)NC(=O)CO3)c2ccccc2c1=O | 167 | -76 | 73* | 24
Cc1cc(S(=O)(=O)N(C)CCc2ccccc2)ccc1-n1cnnn1 | 124 | 7 | 5 | 1
O=c1cc(-c2ccco2)oc2c1ccc1ccccc12 | 327* | 1 | 51*[fluorescence artefact?] | 52*[fluorescence artefact?]
COC(=O)c1[nH]c2cccc(OC)c2c1NC(=O)CN1CCOCC1 | 120 | -14 | -27 | -6
Cc1ccc(CNC(=O)c2cc3c(=O)n(C)c4ccccc4c3n2C)cc1 | 291*[fluorescence artefact?] | 12 | 39 | 42
O=C(CSc1nc2ccccc2s1)c1sc2sc3ccccc3[n+]2c1O | / | 96* | / | /
C[C@H](CC(=O)O)C(C(=O)O)C(=O)O | / | -3 | / | /
Nc1c(C(=O)NCC2CCCO2)c2nc3ccccc3nc2n1/N=C/c1ccncc1 (stereo unspecified) | 314*[fluorescence artefact?] | 21 | -22 | 0
SMILES | ERa SRC1 pot | Smad3 inh | ERa coact inh | ERb coact inh
O=C(NCCCN1CCCCCC1)C1CC(=O)N(CCc2ccccc2)C1 (stereo unspecified) | 966*[fluorescence artefact?] | 60* | 3 | 22
CC(C)C1=C[C@@]23CC[C@@H]4[C@](C)(CCC[C@@]4(C)C(=O)O)[C@@H]2C[C@@H]1[C@H](C(=O)O)[C@@H]3C(=O)O | / | 87* | / | /
Cc1nnc(Sc2nc3c(c(=O)n(C)c(=O)n3C)n2Cc2ccccc2Cl)s1 | 102 | 6 | 64*[fluorescence artefact?] | 1
Cc1ccc2ccc(C3C(=O)c4ccccc4C3=O)nc2c1 | 395* | 31 | 11 | 2
COc1cccc(Oc2cnc(N)nc2-c2ccc(OC)cc2O)c1 | 92 | 2 | -7 | -4
NNC(=O)[C@@H](O)[C@H](O)C(=O)NN | / | -8 | / | /
CC(=O)c1ccc(NC(=O)c2ccc3nc(-c4ccco4)c(-c4ccco4)nc3c2)cc1 | 29 | -4 | 92*[fluorescence artefact?] | 95*[fluorescence artefact?]
Cc1ccc(NC(=O)CN2C(=O)S/C(=C\c3ccc(-c4cccc(C(=O)O)c4C)o3)C2=O)cc1 | 250*[fluorescence artefact?] | 8 | 6 | 20
O=C(O)c1ccc(Cl)c2c1C1C=CCC1C(c1ccccn1)N2 (stereo unspecified) | 15 | 13 | 65*[fluorescence artefact?] | 87*[fluorescence artefact?]
COc1ccc(-c2cc(-c3cccs3)c(C#N)c(SCC(=O)NCc3ccco3)n2)cc1 | 177 | -9 | 54* | 39
CCc1cccc(NC(=O)Cn2cc3c(n2)CCCC3)c1 | 88 | 15 | -4 | -4
O=C1Nc2ccccc2SC(c2ccccc2)C1O (stereo unspecified) | 15 | -2 | 95* | 88*
CCOc1ccc(C(=O)N2CCN=C2SC)cc1OCC | 100 | 18 | 0 | -5
COc1ccc(NC(=O)c2cc3c(=O)n(C)c4ccccc4c3n2C)cc1OC | 109 | -3 | -3 | 5
COc1ccc(/C=N/NC(=O)O)cc1 | / | 12 | / | /
O=c1[nH]c2cc3c(cc2cc1C(c1nnnn1C1CCCC1)N1CCSCC1)OCCO3 (stereo unspecified) | 215*[fluorescence artefact?] | 15 | 20 | 10
COc1nc2c(C)cccc2cc1-c1noc(-c2ccco2)n1 | 192 | 7 | 55*[fluorescence artefact?] | 32
COc1cc(OC)c(Cl)cc1N | 109 | 5 | -5 | 4
COc1nc(Nc2ccc(-c3nc4ccccc4o3)cc2)nc(N2CCOCC2)n1 | 73 | -8 | 62*[fluorescence artefact?] | -8
C/C(=N\NC(=O)c1[nH]c2c([N+](=O)[O-])cc(C)cc2c1-c1ccccc1)c1cccnc1 | 64 | 16 | 26 | 16
CCCOc1ccc(-c2nnc(-c3cccs3)o2)cc1 | 215*[fluorescence artefact?] | -76 | 15 | 17
O=C(NCc1ccco1)c1c[nH]c2ccc(S(=O)(=O)N3CCOCC3)cc2c1=O | 74 | -10 | 13 | 9
N#CCCSC(=S)[C@@H]1CCCC1=N | / | 1 | / | /
NC(=O)CSc1nnc(Cc2csc(Nc3ccccc3)n2)n1Cc1ccccc1 | 111 | 86* | -2 | 0
CC1Cc2ccccc2N1C(=O)CSc1nc2cc3c(cc2cc1C#N)OCO3 (stereo unspecified) | 298*[fluorescence artefact?] | 5 | 24 | 23
SMILES | ERa SRC1 pot | Smad3 inh | ERa coact inh | ERb coact inh
COc1ccc(Nc2nc(N3CCCC3)c3ccccc3n2)cc1 | 34 | -8 | 68*[fluorescence artefact?] | 6
Cc1ccc(S(=O)(=O)C(C#N)c2nc3ccccc3nc2N2CCCCC2)cc1 (stereo unspecified) | 60 | -11 | 4 | 3
Cc1ccc(-n2ncc3c(=O)[nH]c(SCC(=O)N4CCN(c5ccccc5)CC4)nc32)cc1 | 151 | -3 | 21 | 53*[fluorescence artefact?]
CN1CCN(c2ccc3nc(-c4ccc5nc(-c6ccc(O)cc6)[nH]c5c4)[nH]c3c2)CC1 | / | 11 | / | /
O=C(Cn1nnc(-c2ccccc2NC(=O)c2ccco2)n1)Nc1ccccc1 | 286*[fluorescence artefact?] | 16 | 60*[fluorescence artefact?] | 43
COCCn1c(SCC(=O)Nc2ccc(Cl)cn2)nc2ccccc21 | 99 | -6 | 3 | 10
CCOCCCNC(=O)c1c[nH]c2ccc(S(=O)(=O)Nc3cccc(OC)c3)cc2c1=O | 32 | 12 | 53* | 16
Cc1c(NS(=O)(=O)c2ccc3c(c2)OCCO3)cccc1-c1nc2cccnc2s1 | 244*[fluorescence artefact?] | 1 | 13 | 5
CCOC(=O)CSc1nc(N)c(C#N)c(-c2ccc(OCC)cc2)c1C#N | 187 | 25 | 34 | 37
CCOc1ccc2nc(NC(=O)CSc3nc4ccccc4c(=O)n3Cc3ccco3)sc2c1 | 138 | 5 | 17 | 53*[fluorescence artefact?]
O=C(O)CCCc1ccc2ccc3ccccc3c2c1 | / | -4 | / | /
